# PubChem BioAssay AID686978 (National Center for Advancing Translational Sciences (NCATS), 2013)
# The campaign covered roughly 420,000 compounds. About 64,000 (15%) were called active. About 27% were inconclusive and are not listed. Only a sample is shown. Values without a mark were called inactive. The call rests on the fitted dose curve; in most records, active means well fitted inhibition curve with a large enough effect; inconclusive means small, poorly fitted or top-dose-only effect; inactive means flat fitted curve, though single readings scatter.
# Assay: qHTS for Inhibitors of human tyrosyl-DNA phosphodiesterase 1 (TDP1): qHTS in cells in absence of CPT; further: nearly all actives have a fitted effect of over 55% in size
# Details: DT40 Tdp1-/- hTDP1 cells, no CPT, ATP luminescence, 48 h; activity change, negative = growth inhibition: at 46.2 µM (top of the series)
# Summary of the method: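 Chicken DT40 Tdp1-/- cells complemented with human TDP1, screened without camptothecin (DMSO vehicle only), 400 cells/well. Compounds pin-transferred, cells incubated at 37 °C for at least 48 hr. Growth read as ATP-dependent luminescence (CellTiter-Glo, 30 min at RT).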
# On the % scale 0 is the no-effect control and ±100 the full control effect; potency means the concentration at half of the fitted maximal effect.
Structure (SMILES),"activity change, negative = growth inhibition [%]",Potency
COC(=O)C1C(=O)NCC1c1ccc(OC)cc1 (centres undefined),-1.94,–
O=C(Cn1nc(CNc2ccc(Cl)cc2)[n+]2c1CCCCC2)c1ccc(Cl)cc1,–,23.1 µM (active)
O=[N+]([O-])c1cccc(/C([O-])=C(/C(=S)Nc2ccccc2F)[n+]2ccccc2)c1,2.94,–
Cc1cccc(C)c1NC(=O)CNC(=O)c1ccc2c(c1)OCCO2,-2.88,–
C/C=N/N(c1ccccc1)c1ccccc1,0.354,–
CCCN(CC(=O)Nc1ccccc1C)C(=O)c1cc(=O)[nH]c2ccccc12,-16.5,–
O=C(CCS(=O)(=O)c1ccccc1)N(Cc1cccnc1)c1nc2c(F)cccc2s1,–,2.31 µM (active)
NS(=O)(=O)c1ccc(Nc2nc(-c3ccccc3)cs2)cc1,-16.9,–
CCOC(=O)c1ccccc1NS(=O)(=O)c1ccc(OC)cc1,–,14.6 µM (active)
COc1ccc(NC(=O)CCn2ccnc2)c(OC)c1,-19.5,–
Cc1cc(C)cc(NC(=O)N2CCCCCCC2)c1,-17.7,–
CCOc1ccc(S(=O)(=O)Nc2nc3cc(OC)ccc3s2)cc1,4.1,–
Cc1c(Cl)cccc1NC(=O)CC1SC(=NCC2CCCO2)NC1=O (centres undefined),-9.62,–
Cc1ccnc(NC(=O)CCC(=O)N(CC(=O)NCc2ccccc2)Cc2ccco2)c1,9.59,–
COc1cccc2cc(C(C)N(CCCN3CCOCC3)C(=O)Nc3ccc(Cl)cc3)oc12 (centres undefined),–,23.1 µM (active)
CCOC(=O)N1CCN(C(=O)COC(=O)c2cccc(S(C)(=O)=O)c2)CC1,-11.6,–
O=C(CCNS(=O)(=O)c1ccccc1C(F)(F)F)Nc1ccncc1,4.83,–
NC(=O)CSc1nnc(-c2cccc(S(=O)(=O)N3CCOCC3)c2)o1,-10.2,–
COc1cc(F)c(C2=CC(=O)CC(C)(C)C2)cc1F,-29.6,–
Cc1cc(=O)oc2c3c(cc(OCC(=O)NCc4ccccn4)c12)OC(C)(C)CC3,–,25.9 µM (active)
COc1cccc(CNC(=O)CCC2CCCN(C(=O)c3cc(C)[nH]n3)C2)c1 (centres undefined),-16.4,–
COC(=O)c1noc(C)c1-c1ccnn1C(=O)c1ccc(Cl)cc1,3.11,–
Cc1cc(C(=O)NC2CCN(Cc3ccccc3)CC2)n[nH]1,-5.37,–
Cc1cc(C(=O)N2CCCC2(C)C(=O)O)c(C)o1 (centres undefined),-1.92,–
Cc1ccc(N2C(=O)SC(N(CC(=O)O)c3ccc(C)cc3)C2=O)cc1 (centres undefined),-0.545,–

Structure (SMILES),"activity change, negative = growth inhibition [%]",Potency
N#C/C(=C\N1CCOCC1)S(=O)(=O)c1ccc(Cl)cc1,-7.62,–
CCCN1CNC(=S)N(CCc2ccccc2)C1,-27.4,–
C/C(=N\Nc1ccc(Cl)nn1)c1ccccc1O,–,0.58 µM (active)
C#CCOc1ccc(C2CC(=O)Nc3c2c(C)nn3-c2nc(C)cc(C)n2)cc1 (centres undefined),–,20.6 µM (active)
CCC(=O)c1cn(CCOc2ccccc2OC)c2ccccc12,–,23.1 µM (active)
CN(C)c1ccc2c(=O)[nH][nH]c(=O)c2c1,0.253,–
Cc1nc(CN(C)C(=O)CC2C(=O)NCCN2Cc2ccc(F)cc2)cs1 (centres undefined),-2.58,–
CSc1nnnn1-c1c(C)cc(C)cc1C,7.83,–
O=C(Nc1cccc(S(=O)(=O)NC2=NCCC2)c1)c1ccc(F)cc1F,-20.4,–
CC(=O)Nc1ccc(NC(=O)CC2CCCC2)cc1,-6.51,–
CCCNC(=O)c1c(Cl)cnn1-c1ccc(C)cc1,-16,–
CCC(=O)c1ccc(OCC(=O)OCC(=O)NC2CCCCCC2)cc1,-17,–
CC1(C)CC(=O)C=C(NC2CC(C)(C)NC(C)(C)C2)C1,0.396,–
CCOc1ccccc1N=C1NC(=O)CS1,-4.09,–
CNc1ccc(-c2nc(-c3ccccc3C)no2)cc1[N+](=O)[O-],-16,–
Cc1cccc(Nc2nnc(SCC(=O)c3c(N)n(C4CC4)c(=O)[nH]c3=O)s2)c1C,–,11.6 µM (active)
COc1ccc(NC(=O)c2cccc3c2C(=O)N(CC2CCCO2)C3)cc1OC (centres undefined),–,23.1 µM (active)
CCOC(=O)c1cc(-c2ccccc2)n(-c2cccc(C(=O)Nc3cc(OC)cc(OC)c3)c2)c1C,-16.9,–
Cc1ccc(CN(C(=O)c2ccccc2[N+](=O)[O-])c2ccccn2)cc1,–,11.6 µM (active)
CCn1c(Cc2cccs2)nnc1SCC(=O)c1ccc(C)cc1,–,14.1 µM (active)
O=C(NCCCN1CCCCCC1)C1CC(=O)N(C2CCCC2)C1 (centres undefined),-3.95,–
CC1CCCCC12NC(=O)N(CC(=O)Nc1ccc(S(=O)(=O)Nc3ncccn3)cc1)C2=O (centres undefined),-14.9,–
CC(=NCC1CCCO1)c1c(O)[nH]c(=O)[nH]c1=O (centres undefined),-21.1,–
Cc1ccc(C)c(NC(=O)CN(C)C(=O)c2ccc3ncsc3c2)c1,-5,–
